# Screening results deposited in PubChem by National Center for Advancing Translational Sciences (NCATS).
# IL1B secr inh: blocks inflammasome-driven IL-1 beta release | actives 4.7% (n = 360,000) | AID 743279 | THP-1 LPS/ATP IL-1B secretion, AlphaLISA, 16 h; hits give low values | activity change, % at 57.5 µM; in the data active = activity change below about -50%; inconclusive = mostly about -30% to -49%
#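 Secreted IL-1B measured by AlphaLISA bead assay after 16 h compound exposure of THP-1 cells; compounds (final up to 57.5 uM) added 1 h before LPS (250 ng/mL) and ATP (1.25 mM) stimulation; lower signal means less secretion.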
# TDP1 cell CPT: DT40-hTDP1 cell growth loss with CPT | Potency, µM (top dose mostly 46.2 µM), inactives show at the top dose activity change, negative = growth inhibition, usual class: inhibitors | actives 12% (n = 420,000) | chicken DT40 Tdp1-/-;hTDP1 cells + 20 nM CPT, ATP luminescence, 48 h; also: potency is read from the fitted curve at half-maximal effect; nearly all actives have a fitted effect of over 55% in size
#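 Chicken DT40 Tdp1-/- cells complemented with human TDP1, 400 cells/well, exposed to compounds plus 20 nM camptothecin for at least 48 h at 37 C; viability read as ATP content by CellTiter-Glo luminescence.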
# Gal4-VP16 FLuc: Gal4-VP16 reporter inhibition counter-screen | Drosophila S2 Gal4-VP16 UAS-luciferase, luminescence, 20 h | actives 3.5% (n = 310,000) | Potency, µM (doses to about 53.6 µM), for the others: top-dose activity, negative = inhibition, hits mostly inhibitors | AID 2546;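 also: Gal4-VP16 expression switched on by copper sulfate through the metallothionein promoter; potency is read from the fitted curve at half-maximal effect; nearly all actives have a fitted effect of over 50% in size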
# LDHA inh: LDHA (human) enzyme inhibition | P00338 | purified LDHA, NADH/diaphorase-resazurin fluorescence; hits give low values | activity change, % (values are at about 110 or 230 µM) | actives 0.15% (n = 480,000) | AID 1347041; in the data active = activity change below about -30%; inconclusive = mostly about -25% to -30%;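 also: plate controls were DMSO wells for no effect and wells without enzyme for full effect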
#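 LDH5 2 nM; NADH 0.06 mM, pyruvate 0.2 mM; 200 mM Tris pH 7.4, EDTA, Tween-20; 5 min RT. Detection: diaphorase 0.133 mg/mL + resazurin 37 µM, fluorescence ex540/em590 at 0 and 20 min; normalized to enzyme-free and DMSO wells.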
# TDP1 cell noCPT: qHTS for Inhibitors of human tyrosyl-DNA phosphodiesterase 1 (TDP1): qHTS in cells in absence of CPT. actives 15% (n = 420,000). Potency, µM (doses to about 46.2 µM), for inactives: at the top dose activity change, negative = growth inhibition, actives largely listed as inhibitors. DT40 Tdp1-/- hTDP1 cells, no CPT, ATP luminescence, 48 h; also: potency is read from the fitted curve at half-maximal effect; nearly all actives have a fitted effect of over 55% in size
#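 Growth of hTDP1-complemented DT40 Tdp1-knockout cells is measured by ATP luminescence after at least 48 hr compound exposure at 37 °C, with DMSO substituting for the 20 nM CPT used in the parallel screen.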
# RORg inh: inhibitors of mouse ROR gamma transcriptional activity. Drosophila S2 Gal4-RORgamma UAS-luciferase reporter, 20 h. Potency, µM (doses to about 53.6 µM), for inactives: at the top dose activity change, negative = inhibition, usual class: inhibitors. actives 5.4% (n = 310,000); also: potency is read from the fitted curve at half-maximal effect; nearly all actives have a fitted effect of over 60% in size
# Target sequence (P51450 whole entry, looked up, the tested form may be a part): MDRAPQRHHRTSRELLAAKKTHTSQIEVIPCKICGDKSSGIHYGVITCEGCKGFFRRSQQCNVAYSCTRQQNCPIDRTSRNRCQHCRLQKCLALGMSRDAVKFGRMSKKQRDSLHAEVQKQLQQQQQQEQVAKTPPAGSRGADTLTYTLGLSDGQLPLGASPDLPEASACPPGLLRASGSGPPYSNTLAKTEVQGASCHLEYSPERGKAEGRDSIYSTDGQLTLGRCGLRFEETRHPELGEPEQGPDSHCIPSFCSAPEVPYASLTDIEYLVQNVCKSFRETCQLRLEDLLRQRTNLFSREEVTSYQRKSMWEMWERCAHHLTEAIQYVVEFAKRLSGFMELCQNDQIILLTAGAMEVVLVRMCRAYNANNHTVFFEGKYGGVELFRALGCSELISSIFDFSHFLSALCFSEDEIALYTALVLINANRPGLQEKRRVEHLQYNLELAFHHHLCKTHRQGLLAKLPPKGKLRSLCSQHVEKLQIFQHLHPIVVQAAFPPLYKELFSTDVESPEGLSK
#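 Stably transfected Drosophila Schneider cells are the test system, with ROR gamma fused to Gal4 and luciferase under UAS control; luminescence is read after 20 hr of 700 uM copper sulfate induction at ambient temperature.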
# * = called active by the depositor; ? = inconclusive; . = not tested or not shown. Most compounds without a hit are left out; they make up all but 18% or so of the library. Unless noted, calls follow the shape of the dose curve; as a rule, active = well fitted curve in the direction sought with a large enough effect; inconclusive = small, poorly fitted or top-dose-only effect, or another doubt; inactive = no such curve, though single readings can be large; an effect the other way counts as inactive or inconclusive. Unless noted, % is scaled to controls: 0 for no effect and ±100 for the full control effect.
SMILES,IL1B secr inh,TDP1 cell CPT,Gal4-VP16 FLuc,LDHA inh,TDP1 cell noCPT,RORg inh
COc1ccc(-c2nc3cc(NC(=O)c4ccc(C)c([N+](=O)[O-])c4)ccc3o2)cc1OC,.,.,.,-4.1,.,.
CC(C)=CCc1c(O)ccc(C(=O)Cc2ccccc2)c1O,-0.2,-11.2%,-17.4%,-2.3,?,32.6%
COc1ccc(CC2(CO)CCN(Cc3nc(C(C)C)cs3)CC2)cc1,14.2,15.0%,?,-4.8,?,-11.6%
CC(C)Cn1c(N)c(C(=O)COC(=O)c2cc(-c3ccccc3)nc3ccccc23)c(=O)n(C)c1=O,8.7,20.6µM*,-7.6%,-2.0,16.4µM*,-4.8%
O=C(CC12CC3CC(CC(C3)C1)C2)Nc1ccc2oc(-c3cccnc3)nc2c1,.,.,.,-5.9,.,.
CC(C)(C)NC(NC(=O)c1ccco1)C(Cl)(Cl)Cl (stereo unspecified),.,.,.,3.4,.,.
CN(C(=O)COC(=O)c1cnc(Cl)c(Cl)c1)C1CCCCC1,-96.2*,-28.2%,.,-4.5,-26.4%,.
O=C(Nc1cn(-c2ccccc2)nc1-c1ccc(Cl)cc1)c1ccccc1,3.9,?,-4.9%,-4.2,?,27.3%
Cc1cccc(-c2ccc(NC(=O)C3CCN(CC4CC4)CC3)cc2)c1,?,?,1.9%,-1.9,18.4µM*,-0.1%
CC(C)CNC(=O)C1CCCC(C(=O)NCC(C)C)C1 (stereo unspecified),.,.,.,-1.3,.,.
Cc1cccc(-c2nc(CSc3nc(C)c(C)c(=O)[nH]3)c(C)o2)c1,.,.,.,6.0,.,.
CN1CCN(C2(CNC(=O)c3ccc(C(C)(C)C)cc3)CCCCC2)CC1,.,?,.,-5.8,16.4µM*,.
CC1=NN(/C(=N\c2nnc(C)s2)Nc2ccc(C(C)(C)C)cc2)[C@H](c2ccc(C)cc2)S1,?,18.4µM*,?,-0.9,?,17.8µM*
Cc1c(C(=O)Nc2nccs2)nnn1-c1cccc(C(F)(F)F)c1,.,.,.,-0.1,.,.
CC(C)CC(=O)Nc1ccc(-c2nc3cc(Cl)ccc3o2)cc1,.,.,.,-5.1,.,.
CCCc1cc(=O)oc2cc(C)cc(OC(=O)c3ccco3)c12,-4.8,23.1µM*,0.8%,-1.8,18.4µM*,?
CCOc1ccccc1NS(=O)(=O)c1ccc2c(c1)CC(C)N2C(=O)C1CCC1 (stereo unspecified),.,23.1µM*,.,-6.6,14.6µM*,.
CCOc1ccc(C(C)=O)cc1COc1ccc(C#N)cc1OC,.,.,.,-0.8,.,.
CC(=O)/C(C=Nc1cc(C(F)(F)F)ccc1Cl)=C(/C)O,.,.,.,-0.8,.,.
COC(=O)CSc1nc2ccsc2c(=O)n1C,.,.,.,2.5,.,.
CCCCCn1nc(C(=O)N2CCN(c3ccc(C(C)=O)cc3)CC2)c2ccccc2c1=O,.,.,.,1.5,.,.
CCOc1ccc(C2C(C(=O)OC)=CN(C(C)c3ccccc3)C=C2C(=O)OC)cc1 (stereo unspecified),-8.7,?,-12.4%,0.8,20.6µM*,1.3%
Cc1ccc(NC(=S)N=Nc2c(O)n(C)c3ccc(S(=O)(=O)N4CCOCC4)cc23)cc1,-5.7,2.59µM*,1µM*,2.0,2.59µM*,0.708µM*
CC(C)Cc1nc(NCCN2CCOCC2)c(C#N)c2c1CCCC2,.,.,.,-0.8,.,.
COc1ccc(Br)c(C(=O)Oc2cc(Cl)ccc2Cl)c1,.,.,.,3.5,.,.
SMILES,IL1B secr inh,TDP1 cell CPT,Gal4-VP16 FLuc,LDHA inh,TDP1 cell noCPT,RORg inh
CCc1ccc(NC(=S)/N=C(\N)Nc2nc(C)c3cc(CC)ccc3n2)cc1,-63.9*,?,7.08µM*,-2.3,?,1.12µM*
CCCc1nc(C)cc(N2CCN(c3ccccc3)CC2)n1,-3.1,29.1µM*,1.8%,7.0,20.6µM*,-25.4%
Cc1ccc(NC(=O)c2ccc(NCCN)c([N+](=O)[O-])c2)cc1Cl,-15.8,?,-8.2%,2.1,20.6µM*,-12.3%
CN1CCN(C(=O)c2cnc(N3CCCC3)c3ccccc23)CC1,.,.,.,7.2,.,.
O=c1[nH]c(SCc2nc3ccccc3c(=O)n2-c2ccccc2)nc2ccccc12,13.7,11.6µM*,-6.6%,-6.4,?,15.6%
CCCC(=O)Nc1nc2nc(CCC)cc(=O)n2[nH]1,.,.,.,10.8,.,.
C=CCn1c(Cc2cccc3ccccc23)n[nH]c1=S,83.7,20.6µM*,11.2µM*,1.0,?,3.98µM*
O=C(c1cccc(S(=O)(=O)NCc2ccccc2)c1)N1CCCC1,0.0,4.0%,19.2%,-2.8,11.1%,-5.4%
Nc1ccc(/C=C/c2ccnc3ccccc23)c(N)c1,.,10µM*,.,.,?,.
CC(C)=CC(=O)NCCSc1ccccc1,.,.,.,-3.3,.,.
COc1ccc(C(NC(=O)C2CCN(CCCOc3ccccc3)CC2)c2ccccn2)cc1 (stereo unspecified),-12.7,-25.1%,.,-7.0,-17.0%,.
